{"source": "ChEMBL document CHEMBL4513146", "about": "“CO-ADD screening of Karazin Kharkiv National University (Ukraine) compounds”", "note": "Results with a measured potency or affinity are listed apart."}
{"test_system": "Klebsiella pneumoniae", "conditions": "Concentration 32 ug.mL-1;; ASSAY_TEST Inhibition of Bacterial Growth; detection method Absorption (OD600); MEDIA CAMHB; plate type 384well; NBS; CORNING #3640; time 18 hr", "units": {"Inhibition": "%"}}
{"compound": "COC(=O)c1ccc(NC(=O)Cn2nc3ccc(S(=O)(=O)C4CCCCC4)nn3c2=O)cc1", "Inhibition": 9.79}
{"compound": "Cc1nnc2c(=O)n(CC(=O)Nc3ccc(C(C)C)cc3)c3ccccc3n12", "Inhibition": 15.67}
{"compound": "Cc1ccc(NC(=O)Cn2nc3c(N4CC(C)CC(C)C4)nccn3c2=O)c(F)c1", "note": "(stereo not drawn)", "Inhibition": 10.72}
{"compound": "Cc1ccc(CN(c2ccc(F)cc2)S(=O)(=O)c2ccc3nnc(C)n3c2)cc1", "Inhibition": -1.29}
{"compound": "COc1ccccc1NC(=O)Cn1nc2c(Sc3ccccc3)nccn2c1=O", "Inhibition": -2.04}
{"compound": "CCCN(C)c1nccn2c(=O)n(CC(=O)Nc3cccc(Cl)c3F)nc12", "Inhibition": 7.25}
{"compound": "Cc1ccc(-n2ccn3c(SCC(=O)Nc4ccc5c(c4)OCCO5)nnc3c2=O)cc1C", "Inhibition": 9.68}
{"compound": "CC1CC(C)CN(c2nccn3c(=O)n(CC(=O)NCc4ccccc4Cl)nc23)C1", "note": "(stereo not drawn)", "Inhibition": 9.46}
{"compound": "Cc1cccc(Sc2nccn3c(=O)n(CC(=O)Nc4ccc(Br)cc4C)nc23)c1", "Inhibition": 8.64}
{"compound": "CCc1nnc2c(=O)n(CC(=O)Nc3ccc4c(c3)OCCO4)c3ccccc3n12", "Inhibition": 1.64}
{"compound": "COC(=O)c1cccc(NC(=O)Cn2nc3c(N4CCC(C)CC4)nccn3c2=O)c1", "Inhibition": 5.33}
{"compound": "Cc1cc2nn(CC(=O)Nc3ccccc3)c(=O)n2c(Nc2ccc(C)c(F)c2)n1", "Inhibition": 9.53}
{"compound": "Cc1ccc(N(CC(=O)OC(C)(C)C)S(=O)(=O)c2ccc3nnc(C)n3c2)cc1", "Inhibition": 4.9}
{"compound": "Cc1ccc(N(Cc2ccc(F)cc2)S(=O)(=O)c2ccc3nnc(C)n3c2)cc1", "Inhibition": 5.71}
{"compound": "CC(C)c1ccc(NC(=O)Cn2nc3ccc(SCc4ccc(Cl)cc4)nn3c2=O)cc1", "Inhibition": 6.44}
{"compound": "O=C(CSc1nnc2c(=O)n(-c3ccccc3)ccn12)Nc1ccc(Br)cc1F", "Inhibition": 1.03}
{"compound": "COc1cccc(CNC(=O)CSc2nnc3c4cc(-c5ccc(C)cc5)nn4ccn23)c1", "Inhibition": -13.2}
{"compound": "O=C(Cn1nc2ccc(Sc3ccccc3)nn2c1=O)Nc1ccc(Cl)cc1", "Inhibition": 9.24}
{"compound": "CC(=O)Nc1ccc(NC(=O)CSc2nc3ccccc3n3cnnc23)cc1", "Inhibition": 2.19}
{"compound": "CCOc1ccc(-n2ccn3c(SCC(=O)Nc4ccc(C)cc4Cl)nnc3c2=O)cc1", "Inhibition": 9.51}
{"compound": "COc1cccc(Oc2nccn3c(=O)n(CC(=O)Nc4ccc(OC)c(OC)c4)nc23)c1", "Inhibition": 7.97}
{"compound": "CCc1ccc(N(Cc2ccccc2Cl)S(=O)(=O)c2cccn3c(C)nnc23)cc1", "Inhibition": 4.84}
{"compound": "Cc1ccc(-c2ccc3nn(CC(=O)Nc4ccc(Br)cc4F)c(=O)n3n2)cc1", "Inhibition": 9.08}
{"compound": "Cc1ccc(Oc2nccn3c(=O)n(CC(=O)Nc4cc(F)ccc4F)nc23)cc1", "Inhibition": 10.7}
{"compound": "CC(C)c1nnc2c(=O)n(CC(=O)Nc3cccc(Cl)c3)c3ccccc3n12", "Inhibition": 4.29}
{"compound": "O=c1n(Cc2nc(-c3ccc(OC(F)(F)F)cc3)no2)nc2ccc(-c3ccccc3)nn12", "Inhibition": 8.49}
{"compound": "COc1cccc(-c2noc(Cn3nc4ccc(-c5ccc(C)c(C)c5)nn4c3=O)n2)c1OC", "Inhibition": 9.19}
{"compound": "O=C(Cn1nc2c3sc(N4CCCC4)nc3ncn2c1=O)Nc1cccc(Br)c1", "Inhibition": 18.9}
{"compound": "O=c1c2sccc2n2c(=O)n(Cc3ccc(Br)cc3)nc2n1Cc1cccs1", "Inhibition": -4.09}
{"compound": "CCC(C)NC(=O)Cn1nc2n(CCC(C)C)c(=O)c3sccc3n2c1=O", "note": "(stereo not drawn)", "Inhibition": 0.17}
{"compound": "Cc1cc(C)cc(N(Cc2cc(F)cc(F)c2)S(=O)(=O)c2cccn3c(C)nnc23)c1", "Inhibition": 11.7}
{"compound": "Cc1cc(C)c(NC(=O)CSc2nc3ccccc3n3c(C)nnc23)c(C)c1", "Inhibition": 10.14}
{"compound": "O=C(Cn1nc2c(Sc3ccccc3)nccn2c1=O)Nc1cc(F)ccc1F", "Inhibition": -2.16}
{"compound": "COc1ccccc1NC(=O)Cn1nc2c(Oc3ccc(Cl)cc3)nccn2c1=O", "Inhibition": 6.51}
{"compound": "COc1cccc(-n2ccn3c(SCC(=O)Nc4ccc(F)cc4F)nnc3c2=O)c1", "Inhibition": 3.3}
{"compound": "COc1ccc(NC(=O)Cn2nc3c4cc(-c5ccc(C)cc5)nn4ccn3c2=O)c(OC)c1", "Inhibition": 9.2}
{"compound": "COc1ccc(NC(=O)CSc2nc3ccccc3n3c(C(C)C)nnc23)c(OC)c1", "Inhibition": 7.3}
{"compound": "CCc1ccccc1Sc1nccn2c(=O)n(CC(=O)N3CCN(c4ccccc4)CC3)nc12", "Inhibition": -1.73}
{"compound": "CCOc1ccc(N(Cc2ccc(F)cc2)S(=O)(=O)c2ccc3nncn3c2)cc1", "Inhibition": 4.23}
{"test_system": "Candida albicans", "conditions": "Concentration 32 ug.mL-1; ASSAY_TEST Inhibition of Fungal Growth; detection method Absorption (OD530)", "units": {"Inhibition": "%"}}
{"compound": "COC(=O)c1ccc(NC(=O)Cn2nc3ccc(S(=O)(=O)C4CCCCC4)nn3c2=O)cc1", "Inhibition": 17.49}
{"compound": "Cc1nnc2c(=O)n(CC(=O)Nc3ccc(C(C)C)cc3)c3ccccc3n12", "Inhibition": 5.98}
{"compound": "Cc1ccc(NC(=O)Cn2nc3c(N4CC(C)CC(C)C4)nccn3c2=O)c(F)c1", "note": "(stereo not drawn)", "Inhibition": 3.58}
{"compound": "Cc1ccc(CN(c2ccc(F)cc2)S(=O)(=O)c2ccc3nnc(C)n3c2)cc1", "Inhibition": 5.66}
{"compound": "COc1ccccc1NC(=O)Cn1nc2c(Sc3ccccc3)nccn2c1=O", "Inhibition": 1.31}
{"compound": "CCCN(C)c1nccn2c(=O)n(CC(=O)Nc3cccc(Cl)c3F)nc12", "Inhibition": 0.78}
{"compound": "Cc1ccc(-n2ccn3c(SCC(=O)Nc4ccc5c(c4)OCCO5)nnc3c2=O)cc1C", "Inhibition": 0.14}
{"compound": "CC1CC(C)CN(c2nccn3c(=O)n(CC(=O)NCc4ccccc4Cl)nc23)C1", "note": "(stereo not drawn)", "Inhibition": -0.66}
{"compound": "Cc1cccc(Sc2nccn3c(=O)n(CC(=O)Nc4ccc(Br)cc4C)nc23)c1", "Inhibition": 6.35}
{"compound": "CCc1nnc2c(=O)n(CC(=O)Nc3ccc4c(c3)OCCO4)c3ccccc3n12", "Inhibition": 13.49}
{"compound": "COC(=O)c1cccc(NC(=O)Cn2nc3c(N4CCC(C)CC4)nccn3c2=O)c1", "Inhibition": 2.15}
{"compound": "Cc1cc2nn(CC(=O)Nc3ccccc3)c(=O)n2c(Nc2ccc(C)c(F)c2)n1", "Inhibition": 4.54}
{"compound": "Cc1ccc(N(CC(=O)OC(C)(C)C)S(=O)(=O)c2ccc3nnc(C)n3c2)cc1", "Inhibition": 1.78}
{"compound": "Cc1ccc(N(Cc2ccc(F)cc2)S(=O)(=O)c2ccc3nnc(C)n3c2)cc1", "Inhibition": 1.54}
{"compound": "CC(C)c1ccc(NC(=O)Cn2nc3ccc(SCc4ccc(Cl)cc4)nn3c2=O)cc1", "Inhibition": 14.48}
{"compound": "O=C(CSc1nnc2c(=O)n(-c3ccccc3)ccn12)Nc1ccc(Br)cc1F", "Inhibition": 2.95}
{"compound": "COc1cccc(CNC(=O)CSc2nnc3c4cc(-c5ccc(C)cc5)nn4ccn23)c1", "Inhibition": 4.52}
{"compound": "O=C(Cn1nc2ccc(Sc3ccccc3)nn2c1=O)Nc1ccc(Cl)cc1", "Inhibition": 8.96}
{"compound": "CC(=O)Nc1ccc(NC(=O)CSc2nc3ccccc3n3cnnc23)cc1", "Inhibition": 32.46}
{"compound": "CCOc1ccc(-n2ccn3c(SCC(=O)Nc4ccc(C)cc4Cl)nnc3c2=O)cc1", "Inhibition": 5.12}
{"compound": "COc1cccc(Oc2nccn3c(=O)n(CC(=O)Nc4ccc(OC)c(OC)c4)nc23)c1", "Inhibition": 1.42}
{"compound": "CCc1ccc(N(Cc2ccccc2Cl)S(=O)(=O)c2cccn3c(C)nnc23)cc1", "Inhibition": 5.69}
{"compound": "Cc1ccc(-c2ccc3nn(CC(=O)Nc4ccc(Br)cc4F)c(=O)n3n2)cc1", "Inhibition": 3.52}
{"compound": "Cc1ccc(Oc2nccn3c(=O)n(CC(=O)Nc4cc(F)ccc4F)nc23)cc1", "Inhibition": 4.41}
{"compound": "CC(C)c1nnc2c(=O)n(CC(=O)Nc3cccc(Cl)c3)c3ccccc3n12", "Inhibition": 3.06}
{"compound": "O=c1n(Cc2nc(-c3ccc(OC(F)(F)F)cc3)no2)nc2ccc(-c3ccccc3)nn12", "Inhibition": 3.85}
{"compound": "COc1cccc(-c2noc(Cn3nc4ccc(-c5ccc(C)c(C)c5)nn4c3=O)n2)c1OC", "Inhibition": -0.69}
{"compound": "O=C(Cn1nc2c3sc(N4CCCC4)nc3ncn2c1=O)Nc1cccc(Br)c1", "Inhibition": 3.98}
{"compound": "O=c1c2sccc2n2c(=O)n(Cc3ccc(Br)cc3)nc2n1Cc1cccs1", "Inhibition": 49.64}
{"compound": "CCC(C)NC(=O)Cn1nc2n(CCC(C)C)c(=O)c3sccc3n2c1=O", "note": "(stereo not drawn)", "Inhibition": -2.39}
{"compound": "Cc1cc(C)cc(N(Cc2cc(F)cc(F)c2)S(=O)(=O)c2cccn3c(C)nnc23)c1", "Inhibition": 0.35}
{"compound": "Cc1cc(C)c(NC(=O)CSc2nc3ccccc3n3c(C)nnc23)c(C)c1", "Inhibition": 1.31}
{"compound": "O=C(Cn1nc2c(Sc3ccccc3)nccn2c1=O)Nc1cc(F)ccc1F", "Inhibition": 0.26}
{"compound": "COc1ccccc1NC(=O)Cn1nc2c(Oc3ccc(Cl)cc3)nccn2c1=O", "Inhibition": 22.33}
{"compound": "COc1cccc(-n2ccn3c(SCC(=O)Nc4ccc(F)cc4F)nnc3c2=O)c1", "Inhibition": 4.17}
{"compound": "COc1ccc(NC(=O)Cn2nc3c4cc(-c5ccc(C)cc5)nn4ccn3c2=O)c(OC)c1", "Inhibition": 7.88}
{"compound": "COc1ccc(NC(=O)CSc2nc3ccccc3n3c(C(C)C)nnc23)c(OC)c1", "Inhibition": 2.71}
{"compound": "CCc1ccccc1Sc1nccn2c(=O)n(CC(=O)N3CCN(c4ccccc4)CC3)nc12", "Inhibition": 3.92}
{"compound": "CCOc1ccc(N(Cc2ccc(F)cc2)S(=O)(=O)c2ccc3nncn3c2)cc1", "Inhibition": 3.15}
